# Reference: PubChem BioAssay AID720518 (National Center for Advancing Translational Sciences (NCATS), 2013)
# Records with an inconclusive call do not appear. Unmarked numbers belong to inactive results. Activity calls are given as the source filed them. Calls come from the whole dose curve.
# Assay: qHTS for Inhibitors of Cell Surface uPA Generation: Wild-type Protective Antigen (WT-PrAg) Counterscreen for Cherry-picked Compounds; for activity (protection): 0% is about no effect
# Conditions: cells, WT protective antigen toxicity counterscreen; series mostly up to 115 µM; activity (protection): at the top concentration
# Potency is the fitted concentration of half-maximal effect.
SMILES,Potency,activity (protection) [%]
COC(=O)c1c(NC(=O)c2c(OC)cccc2OC)sc2c1C(C(=O)OC)CC2 (configuration not stated),46.5 µM (active),–
CCOc1cc(/C=C(\C#N)C(=O)NCc2cccnc2)ccc1O,–,-1.63
O=C1OCC/C1=C\c1ccc(O)cc1,–,-1.6
CCOC(=O)c1ccc(N=Cc2c(O)n(-c3ccc(OC)cc3)c(=S)[nH]c2=O)cc1,–,0.91
O=C(NNC(=O)c1ncc(Cl)c(Cl)c1Cl)c1ccc(F)cc1,–,0.595
Cc1cc(=O)[nH]c2c(C)cc(S(=O)(=O)Nc3ccc(O)cc3)cc12,–,-1.13
Cc1c([N+](=O)[O-])c2ccc(O)cc2n1-c1ccccc1,–,11.1
Cc1noc(C)c1COc1ccc(C(=O)N2CCN(S(=O)(=O)c3ccc(Cl)cc3)CC2)cc1,–,3.98
O=C(COC(=O)/C=C/c1cccc(F)c1)Nc1ccccc1,–,-0.363
CC(=O)NC(=S)Nc1ccc([N+](=O)[O-])cc1C,–,4.08
Cc1cc(OC(C)C(=O)NCc2ccccn2)c2c(C)cc(=O)oc2c1 (configuration not stated),–,3.44
C/C=C(/C(=C/C)c1ccc(O)cc1)c1ccc(O)cc1,–,-2.13
COCCN1C(=O)C(=O)/C(=C(/O)c2ccc(S(=O)(=O)N3CCOCC3)cc2)C1c1cccc([N+](=O)[O-])c1 (configuration not stated),–,-1.23
CCS(=O)c1scc(-c2ccc(Cl)cc2)c1C#N (configuration not stated),–,-2.44
COc1ccc(N2CCN(C(=O)COc3ccc4c(C)c(C)c(=O)oc4c3C)CC2)cc1,–,-1.1
Cc1oc(-c2ccccc2F)nc1CS(=O)CC(=O)NCc1ccc(F)cc1 (configuration not stated),–,-1.42
COc1ccc2nc3c(cc2c1)c(NC(=O)C1CCCO1)nn3CC(C)C (configuration not stated),–,1.84
